Assay results from PubChem BioAssay (NCATS).
Inconclusive results are not listed. Values without a mark were called inactive. Active and inactive are the calls of the source. Calls come from the whole dose curve; as a rule, active = well fitted inhibition curve with a large enough effect; inconclusive = small, poorly fitted or top-dose-only effect; inactive = flat fitted curve, though single readings scatter.

Target: Calcium and integrin-binding protein 1 (Homo sapiens) (UniProt Q99828)
Assay: Primary qHTS for Identification of Calcium Integrin Binding Protein 1 (CIB1) Competitor (AID 1508620);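 note: GST tagged CIB1 binding a fluorescein labelled alphaIIb integrin peptide tracer; top concentration of the series differs between compounds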
Details: CIB1-GST / FITC-alphaIIb peptide fluorescence polarization; series mostly up to 114 µM; activity change, negative = inhibition: at the top concentration
How it was run: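 Fluorescence polarization competition: CIB1-GST (1 uM final) preincubated with compound 15 min at room temperature, then FITC-labeled alphaIIb peptide (100 nM final) added for another 15 min. Polarization read at Ex 480/Em 540.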
% is set by controls: 0 for no effect and ±100 for the full control effect.

Calcium and integrin-binding protein 1 (Homo sapiens), sequence (Q99828 whole entry, looked up): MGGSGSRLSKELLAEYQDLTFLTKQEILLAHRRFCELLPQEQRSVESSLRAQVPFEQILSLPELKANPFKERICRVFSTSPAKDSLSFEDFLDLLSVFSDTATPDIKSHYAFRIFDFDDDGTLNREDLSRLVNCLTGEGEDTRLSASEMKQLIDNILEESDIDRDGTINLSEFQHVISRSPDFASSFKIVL

SMILES	activity change, negative = inhibition	Potency
Cc1c(C(=O)OCC2CCCO2)[nH]c2c1C(=O)CCC2 (centres undefined)	-11.3%	–
Cc1c(C(=O)OC[C@H]2CCCO2)[nH]c2c1C(=O)CC(c1ccco1)C2 (some centres undefined)	-17.8%	–
O=C(O)CCc1cc(F)c(S(=O)(=O)N2CCN(S(=O)(=O)c3ccc4c(c3)OCCO4)CC2)cc1F	-7.99%	–
COc1cc(O)c(C(CC(=O)N2CCCC(C)C2)c2ccc(OC)c(OC)c2)c(OC)c1 (centres undefined)	3% [at 228 µM]	–
O=S(=O)(c1ccc2c(c1)OCCO2)N1CCN(S(=O)(=O)c2cccc[n+]2[O-])CC1	4.63%	–
Cc1cc2c(s1)c1cnn(Cc3ccc4ccccc4c3)c(=O)c1n2C	1.5%	–
COc1cc2c(s1)c1cnn(Cc3ccccc3F)c(=O)c1n2C	5.29%	–
O=C1c2ccccc2NC(c2ccc(-c3cccs3)o2)N1O (centres undefined)	-18.8%	–
O=C(Nc1cc(C(F)(F)F)ccc1Cl)[C@H](O)CCc1ccccc1	1.48%	–
O=C(c1ccc(-c2cnc3c(O)cccc3c2)cc1)N1CCNCC1	-20.4%	–
CN1CCN(Cc2cc(COCc3ccccc3)c3cccnc3c2O)CC1	-6.17%	–
O=S1(=O)N=C(Oc2cccc(C(F)(F)F)c2)c2ccccc21	-0.689%	–
Cc1cc2c(s1)c1cnn(Cc3ccc(F)c(F)c3F)c(=O)c1n2C	5.28%	–
NC(=O)C1CCN(c2nc(-c3cccc(N)c3)cs2)CC1	2.57%	–
COc1ccc(CN(Cc2ccccc2)C(=O)c2ccccc2)cc1COc1ccc(NC(C)=O)cc1	0.803%	–
COc1cccc(CNc2ccc(S(=O)(=O)Nc3nc4ccccc4o3)cc2)c1O	-16.4%	–
COc1cc(Nc2nc(-c3ccncc3)nc3ccccc23)ccc1F	–	inactive
COc1cccc(C2c3c(ncn(-c4ccc5c(c4)OCO5)c3=N)Oc3ccc4ccccc4c32)c1 (centres undefined)	-0.936%	–
O=S(=O)(c1ccc2c(c1)OCCO2)N1C[C@@H]2C[C@H]1CN2S(=O)(=O)c1c(F)cccc1F	-0.1%	–
Cn1cncc1CNc1ncnc2ccc(-c3ccc4c(c3)OCO4)cc12	-12.2%	–

SMILES	activity change, negative = inhibition	Potency
Nc1ccc(C(=O)Nc2ccc(-c3nc4ccccc4[nH]3)cc2)cc1Cl	0.18%	–
Brc1ccc(-c2ccc(C3Nc4cccc5cccc(c45)N3)o2)cc1	-20.5%	–
Cc1ccc(NS(=O)(=O)c2ccc3c(c2)CCC(=O)N3)cc1F	3.19%	–
CC(=O)Nc1sc2c(c1-c1nc3ccccc3s1)CN(C1COC1)C2	-15.4%	–
Cc1c(C(=O)NCC2CCCO2)[nH]c2c1C(=O)CCC2 (centres undefined)	-6.62%	–
Cc1ccc(CNc2ncnc3cc(-c4ccc5c(c4)OCO5)ccc23)o1	-2.27%	–
N#Cc1c(-c2cccc(Cl)c2)no[n+]1[O-]	-0.861%	–
O=C(NNC(=O)c1cc2ccccc2[nH]1)OCc1ccccc1	0.809%	–
Cc1cc(-c2ccccc2)nc2c(C(=O)Nc3ccc4c(c3)CCC4)cnn12	1.99%	–
O=C(OCC#CCSc1nnc(-c2ccc3ccccc3c2)o1)c1ccc(F)c(F)c1	1.42%	–
COc1ccc(OCc2nnc3n2N=C(c2ccccc2)CS3)cc1	-1.95%	–
CCOc1ccccc1-c1nnc2n1N=C(c1ccccc1OC)CS2	1.6%	–
N#Cc1nc(NCC(F)F)c2ncn(-c3cc(F)cc(F)c3)c2n1	5.7%	–
Cc1cc(C)nc(NC(=S)N2CCN(c3ncccc3C(F)(F)F)CC2)c1	–	inactive
Cc1cnc(-c2ccccc2C(C)C)nc1NCC1CCN(C2COC2)CC1	1.25%	–
c1ccc(CNCc2nnc(-c3cc4ccccc4[nH]3)o2)cc1	-4.47%	–
CC(=O)Nc1cccc(OCc2cccc(C3Nc4ccccc4C(=O)N3Cc3ccco3)c2)c1 (centres undefined)	-2.25%	–
CCn1cnc2c(Nc3ccc(CC(=O)N=C(N)N)cc3)nc(C#N)nc21	2.97%	–
Cc1ccc(-c2ccc(=O)n(CCNC(C)c3ccco3)n2)cc1 (centres undefined)	-11.7%	–
